According to PubChem BioAssay:
Values joined by “and” are separate entries in the source; they are usually repeats but may differ in a detail not shown here. Identical values can stand only once. Results filed as inconclusive are left out. Active and inactive are the calls of the source. Cut-off read from the data, not from the text of the source, unless noted: active = inhibition above about 80%; inactive = the rest.

Key:
[1] = viability loss in pontine glioma line – cell-based, SU-DIPG-XVII, MIPE5.0, CellTiter-Glo, qHTS, dose response (AID 1347060; cut-off not given, nearly all actives have AC50 up to about 26 µM); conditions: CellTiter-Glo ATP luminescence
[2] = viability loss in pontine glioma line – cell-based, SU-DIPG-XXV, MIPE5.0, CellTiter-Glo, qHTS, dose response (AID 1347065; cut-off not given, nearly all actives have AC50 up to about 26 µM;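 note: cells exposed to compound for 48 hours before ATP readout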); conditions: CellTiter-Glo ATP luminescence
[3] = JHH-DIPG-1 glioma cell viability, MIPE5.0 library, CellTiter-Glo luminescence, qHTS (AID 1347067; cut-off not given, nearly all actives have AC50 up to about 26 µM;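 note: cells exposed to compound for 48 hours before readout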); conditions: JHH-DIPG-1 glioma viability, CellTiter-Glo ATP luminescence
[4] = growth inhibition of DIPG cells – cell-based, MIPE5.0 library, qHTS (AID 1347068; cut-off not given, nearly all actives have IC50 up to about 30 µM); conditions: SU-DIPG-XXV viability
[5] = growth inhibition, single agent or in combination, cell-based, chromothripsis tumors, cisplatin or BGB combos (AID 1671449); conditions: LFS_MB_P medulloblastoma cells;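 note: cells exposed for 96 hours; 0% = vehicle DMSO and 100% = killing by high DMSO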
[6] = growth inhibition, single agent and combos, cell-based, chromothripsis tumors, cisplatin or BGB combos (AID 1671450); conditions: HDN33 neuroblastoma cells, stronger effect = higher value;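 note: cells exposed to compound for four days; 0% = vehicle DMSO and 100% = cell killing by high DMSO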
[7] = growth inhibition, single agents and combos, ICB984, cell-based, cisplatin or BGB combos, synergistic combos for chromothripsis tumors (AID 1671451; call rule not given here;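 note: cells exposed for 96 hours before readout; 0% = vehicle DMSO and 100% = killing by high DMSO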); conditions: ICB984 medulloblastoma cells, drug combinations, stronger effect = higher value
[8] = growth inhibition, single agents and combos, LFS_MB_1R, cell-based, cisplatin or BGB combos, synergistic combos for chromothripsis tumors (AID 1671452); conditions: LFS_MB_1R medulloblastoma cells, stronger effect = higher value;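 note: cells exposed for 96 hours before readout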
[9] = growth inhibition, single agents and combos, HTB85, cell-based, BGB or cisplatin IC20 combos, synergistic combos for chromothripsis tumors (AID 1671453); conditions: HTB85 osteosarcoma cells, drug combinations, stronger effect = higher value;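 note: cells exposed for 96 hours before readout; 0% = vehicle DMSO and 100% = high DMSO killing control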
[10] = growth inhibition, single agents and combos, CRL2098, cell-based, BGB or cisplatin IC20 combos, synergistic combos for chromothripsis tumors (AID 1671454); conditions: CRL2098 osteosarcoma cells, drug combinations, stronger effect = higher value;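 note: cells exposed for 96 h before readout; 0% = vehicle DMSO and 100% = killing by high DMSO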
[11] = growth inhibition, single agents and combos, HD-MB03, cell-based, BGB or cisplatin IC20 combos, synergistic combos for chromothripsis tumors (AID 1671455; in the data active = inhibition above about 83%;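 note: 0% = vehicle DMSO and 100% = high DMSO as cytotoxic control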); conditions: HD-MB03 medulloblastoma cells, stronger effect = higher value
[12] = growth inhibition, single agents and combos, UWB1.289, cell-based, BGB or cisplatin combos, synergistic combos for chromothripsis tumors (AID 1671456); conditions: UWB1.289 ovarian carcinoma cells, stronger effect = higher value;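 note: cells exposed to compound for four days; 0% = vehicle DMSO and 100% = killing by high DMSO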
[13] = growth inhibition, single agents and combos, LFS_MB_2R, cell-based, cisplatin combos, synergistic combos for chromothripsis tumors (AID 1671457); conditions: LFS_MB_2R medulloblastoma cells, stronger effect = higher value;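 note: cells exposed to compound for four days before readout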
[14] = growth inhibition, MDA-MB-436, cell-based, BGB or cisplatin combos, synergistic combos for chromothripsis tumors (AID 1671458; call rule not given here;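 note: cells exposed for 96 hours; 0% = vehicle DMSO and 100% = killing by high DMSO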); conditions: MDA-MB-436 breast carcinoma growth inhibition, drug combinations, stronger effect = higher value
[15] = UWB1.289_BRCA1 ovarian cancer growth, cell-based, BGB or cisplatin combinations (AID 1671459); conditions: UWB1.289 BRCA1 ovarian carcinoma, drug combinations, stronger effect = higher value
[16] = BT084 cell growth, single and combined drugs, ICGC_MB145, cisplatin and BGB IC40 combos (AID 1671461); conditions: BT084 medulloblastoma cells, drug combinations, stronger effect = higher value;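 note: cells exposed to drugs for 96 hours; 0% = vehicle DMSO and 100% = high DMSO full killing control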
[17] = RCMB18 cell growth, single agent and combined, cisplatin and BGB IC40 combos (AID 1671462); conditions: RCMB18 medulloblastoma cells, stronger effect = higher value;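 note: cells exposed to compound for four days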
[18] = CRL1545 cell growth, single agent and combined, cisplatin and BGB IC20 combos (AID 1671464); conditions: CRL1545 osteosarcoma cells, stronger effect = higher value;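 note: cells exposed to compound for 96 hours before readout; 0% = vehicle DMSO and 100% = high DMSO killing control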
[19] = measured here: combination with BGB IC40, at 0.05 µM
[20] = measured here: with BGB IC20 combination, at 0.5 µM
[21] = measured here: with cisplatin IC20 combination, at 0.5 µM
[22] = measured here: combination with cisplatin, at 0.5 µM
[23] = measured here: combination with cisplatin, at 5 µM

SMILES: CCC(=O)NS(=O)(=O)c1ccc(-c2c(-c3ccccc3)noc2C)cc1
- outcome [1]: inactive
- outcome [2]: inactive
- outcome [3]: inactive
- outcome [4]: inactive

SMILES: CO[C@H]1O[C@@H]2O[C@@]3(C)CC[C@H]4[C@H](C)CC[C@@H]([C@H]1C)[C@@]24OO3
- outcome [1]: inactive
- outcome [2]: inactive
- outcome [3]: inactive
- outcome [4]: inactive

SMILES: CO[C@H]1C=CO[C@@]2(C)Oc3c(C)c(O)c4c(O)c(c5c(nc6cc(C)ccn65)c4c3C2=O)NC(=O)C(C)=CC=C[C@H](C)[C@H](O)[C@@H](C)[C@@H](O)[C@@H](C)[C@H](OC(C)=O)[C@@H]1C
- inhibition ([5]; at 0.5 µM, stronger effect = higher value): -25.7% (inactive) and 0.03% (inactive)
- inhibition ([5]; measured here: combination with BGB IC20, at 0.005 µM): -21% and -12.6%
- inhibition ([5]; measured here: combination with BGB IC40, at 0.005 µM): -15.4% and -21%
- inhibition [5, 19]: -19.4% and -36.7%
- inhibition ([5]; measured here: combination with cisplatin, at 0.5 µM, stronger effect = higher value): -19.3% and -0.506%
- inhibition ([5]; measured here: combination with cisplatin, at 5 µM, stronger effect = higher value): -24.8% and 7.24%
- inhibition ([6]; BGB combo, at 5 µM): -5.62% and -13.7%
- inhibition ([6]; at 0.5 µM): -1.69% (inactive) and -3.15% (inactive)
- inhibition ([6]; cisplatin combo, at 5 µM): -20.9% and -12.7%
- inhibition [6, 20]: 24.2% and -1.36%
- inhibition [6, 21]: -2.79% and 1.82%
- inhibition ([6]; single agent, at 5 µM): -32.3% and -1.92%
- inhibition ([7]; BGB IC20 combo, at 0.005 µM): 0.503% and -4.57%
- inhibition ([7]; BGB IC40 combo, at 0.005 µM): 18.5% and -33.7%
- inhibition ([7]; BGB IC40 combo, at 0.05 µM): -2.72% and 6.47%
- inhibition ([7]; at 0.5 µM): -25.8% (inactive) and -13.5% (inactive)
- inhibition ([7]; cisplatin combo, at 0.05 µM): -2.72% and 3.11%
- inhibition ([7]; cisplatin combo, at 0.5 µM): -37.2% and -4.35%
- inhibition ([7]; cisplatin combo, at 5 µM): -14.1% and -11.2%
- inhibition ([7]; measured here: 5 uM single agent, at 5 µM): -18.1% and 0.267%
- inhibition ([8]; at 0.5 µM): 17.8% (inactive) and -17.4% (inactive)
- inhibition [8, 19]: -4.04% and -14.4%
- inhibition [8, 22]: -10.1% and -31.8%
- inhibition [8, 23]: -6.72% and -38.3%
- inhibition ([9]; at 0.5 µM): -5.41% (inactive) and -9.58% (inactive)
- inhibition ([9]; measured here: with BGB IC20, at 0.5 µM): -40.5% and -14.9%
- inhibition ([9]; measured here: with BGB IC20, at 5 µM): -22.4% and -7.39%
- inhibition ([9]; measured here: with cisplatin IC20, at 0.5 µM): 16.5% and -6.9%
- inhibition ([9]; measured here: with cisplatin IC20, at 5 µM): 10.3% and 21%
- inhibition ([9]; single agent, at 5 µM): -1.97% and 12.2%
- inhibition ([10]; at 0.5 µM): -18.8% (inactive) and -34.3% (inactive)
- inhibition ([10]; measured here: combination with BGB at IC20, at 0.5 µM): -28.7% and -29%
- inhibition ([10]; measured here: combination with cisplatin at IC20, at 0.5 µM): -10.1% and -43.6%
- inhibition ([11]; at 0.5 µM): -6.38% (inactive) and 5.86% (inactive)
- inhibition ([11]; measured here: combo with BGB at IC20, at 0.5 µM): -2.33% and 1.22%
- inhibition ([11]; measured here: combo with cisplatin at IC20, at 0.5 µM): -9.26% and 19.1%
- inhibition ([12]; at 0.5 µM): 4.48% (inactive) and 6.54% (inactive)
- inhibition ([12]; measured here: inhibition with BGB combination, at 0.05 µM): -18.6% and -11.7%
- inhibition ([12]; measured here: inhibition with cisplatin combination, at 0.05 µM): -10.6% and 10.3%
- inhibition ([13]; at 0.5 µM): -17.5% (inactive) and -15.1% (inactive)
- inhibition [13, 22]: -7.91% and -17.1%
- inhibition [13, 23]: -18% and -13.3%
- inhibition ([14]; at 0.5 µM): -11.8% (inactive) and -3.37% (inactive)
- inhibition ([14]; measured here: BGB combination, at 0.5 µM): -0.535% and -8.79%
- inhibition ([14]; measured here: BGB combination, at 5 µM): -3.41% and -15.2%
- inhibition ([14]; measured here: cisplatin combination, at 0.5 µM): -30.7% and -0.606%
- inhibition ([14]; measured here: cisplatin combination, at 5 µM): -23.7% and -8.55%
- inhibition ([15]; BGB combination, concentration series, at 5 µM): 3.57% and 12%
- inhibition ([15]; at 0.5 µM): 6.89% (inactive) and 6.14% (inactive)
- inhibition ([15]; cisplatin combination, concentration series, at 5 µM): 5.53% and -6.86%
- inhibition ([16]; at 0.5 µM): -17.7% (inactive) and -11.5% (inactive)
- inhibition ([16]; cisplatin combination, at 0.5 µM): -34% and -17.3%
- inhibition ([16]; cisplatin combination, at 5 µM): -37% and 5.08%
- inhibition ([16]; measured here: BGB IC40 combination 0.05 uM, at 0.05 µM): -7.06% and 28.8%
- inhibition ([16]; single agent, at 5 µM): -13.3% and -9.78%
- inhibition ([17]; at 0.5 µM): -1.81% (inactive) and -2.64% (inactive)
- inhibition ([17]; cisplatin combo, at 5 µM): -11.2% and 11.2%
- inhibition ([17]; measured here: BGB IC40 combination, at 0.05 µM): 12.8% and 1.86%
- inhibition [17, 22]: -36.9% and 15.4%
- inhibition ([17]; single agent, at 5 µM): -12% and -2.61%
- inhibition ([18]; at 0.5 µM): 8.59% (inactive) and -15.2% (inactive)
- inhibition [18, 20]: -1.52% and -4.42%
- inhibition [18, 21]: 13.6% and -22.6%
- inhibition ([18]; single agent, at 0.05 µM): 15.1% and 18%
- inhibition ([18]; single agent, at 5 µM): -31.6% and 28.6%
